Out of some 330,000 compounds screened, about 4,600 (1.4%) were called active. This is one part of a sample in which actives are shown more often than they occur. A number with no mark means an inactive call.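 Rule for the calls: active = inhibition of 40% or more at the single tested concentration; inactive = the rest.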

A short description of this assay: growth inhibitors of isogenic TIM10 control yeast, primary screen, counter-screen for tim10-1 yeast inhibitor project, luminescence, uHTS (AID 463195).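 Note: wild-type TIM10 isogenic control strain grown at permissive 25 °C; 0% = DMSO yeast wells and 100% = minimal medium wells without yeast.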 The note with it: S. cerevisiae TIM10 strain growth, BacTiter-Glo luminescence, 24 h; at 10 µM; hits give high values.
With `COc1ccc(CS(=O)/C(Cl)=C(/Cl)C(=O)Nc2ccc(OC)nc2)cc1` (stereo unspecified), the inhibition (usually the drop in the measured response relative to a control, in per cent) was 88.3% (active).
On to `CCN(CC)CCNC(=O)c1sc2ncn(CC(=O)Nc3ccc(C)c(Cl)c3)c(=O)c2c1C`, for which the inhibition is -10.3%.
In the case of `O=C(Nc1ccc(F)cc1)c1cc2c(s1)CCCC2` it was 14%.
In the case of `Cc1ccc(C(C)C)cc1OCC(=O)Nc1ccccc1N1CCCC1` it was -2.85%.
The result for `CN(CC(=O)Nc1cccc(F)c1)C(=O)CC1CCCC1` reads 7.55%; that for `O=C(OCc1cc2ccccc2[nH]c1=O)c1cccnc1`, -6.32%; that for `O=C1CCN(C(=O)Nc2ccccc2)N1`, -12.2%.
For `O=[N+]([O-])c1ccccc1/C=N/n1c(COc2ccccc2)n[nH]c1=S`, the inhibition was 17.8%.
Turning to `COc1cc(/C=N/NC(=O)c2cccnc2)ccc1OC(=O)c1cccc(Br)c1`, the inhibition was 14.7%.
In the case of `CC(C)Oc1ccc(S(=O)(=O)N2CCOCC2)cc1NC(=O)C1CCCC1` it was 3%.
The result for `C=CS(=O)c1sc(Cl)c(N2CCOCC2)c1[N+](=O)[O-]` (stereo unspecified) reads 67.8% (active); that for `Cc1c(CC(=O)N2CCN(C(=O)C3COc4ccccc4O3)CC2)c(=O)oc2c(O)c(O)ccc12` (stereo unspecified), 14.5%.
The result for `c1ccc(COc2ccccc2CNCc2cccnc2)cc1` reads -6.88%.
On to `CC(/C=N/NC(=O)c1cc(-c2ccc3ccccc3c2)n[nH]1)=C\c1ccco1`, for which the inhibition is 45.8% (active).
For `NC(=O)CC(NC(=O)Cc1ccc(Br)cc1)c1ccc(NC2CC3CCC2C3)c([N+](=O)[O-])c1` (stereo unspecified), the inhibition was 11.3%.
For the molecule `Nc1nonc1-n1nnc(C(=O)N/N=C/c2c[nH]c3ccccc23)c1-c1ccccc1`, the inhibition is 12.9%.
The result for `O=S(=O)(c1ccccc1)N1CCc2ccccc21` reads 2.66%.
The result for `CC1(c2ccccc2)NC(=O)N(CC(=O)N2CC(=O)Nc3ccccc32)C1=O` (stereo unspecified) reads -7.18%; that for `COc1ccc(-c2cc3nc(C)c(CCC(=O)NC(C)CCc4ccco4)c(C)n3n2)c(OC)c1` (stereo unspecified), 23.7%; that for `NC(=S)N/N=C/c1coc2cc(Cl)ccc2c1=O`, 42.4% (active).
Turning to `COc1ccc(N2C(=O)C3C(C2=O)C(C(=O)c2ccccc2)N2CCCC32)cc1` (stereo unspecified), the inhibition was 7.93%.
In the case of `CCc1ccccc1NC(=O)CSc1nnc([C@@H](NC(=O)OC(C)(C)C)C(C)C)o1` it was 12.6%; in that of `COC(=O)c1ccc(Oc2nc(Nc3ccc(F)cc3)nc(N3CCCC3)n2)cc1`, -20.4%; in that of `Cc1cc(C)cc(NC(=O)C(OC(=O)c2ccc(O)cc2)c2ccccc2)c1` (stereo unspecified), 9.95%.
For `CN(C(=O)CN(CCO)CC(=O)N(C)C(C)(C)Cc1ccccc1)C(C)(C)Cc1ccccc1`, the inhibition is 15.9%.
On to `Cc1ccc(-c2ccnc3nc(Sc4ncc(C(F)(F)F)cc4Cl)nn23)cc1`, for which the inhibition was 42.2% (active).

The values above are taken from PubChem BioAssay AID463195 (Sanford-Burnham Center for Chemical Genomics, 2010).
